# CHT allo act – allosteric activators of human choline transporter CHT; AID 488977; B-score at 10 µM; Q9GZV3; actives 0.49% (n = 310,000); CHT-expressing cells, membrane potential dye, choline EC20; active compounds read high; LV-AA mutant CHT in HEK293 cells;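 active = initial fluorescence not abnormally high and integrated response B-score, plate-corrected, over 3 SD above library mean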
# Target sequence (Q9GZV3 whole entry, looked up): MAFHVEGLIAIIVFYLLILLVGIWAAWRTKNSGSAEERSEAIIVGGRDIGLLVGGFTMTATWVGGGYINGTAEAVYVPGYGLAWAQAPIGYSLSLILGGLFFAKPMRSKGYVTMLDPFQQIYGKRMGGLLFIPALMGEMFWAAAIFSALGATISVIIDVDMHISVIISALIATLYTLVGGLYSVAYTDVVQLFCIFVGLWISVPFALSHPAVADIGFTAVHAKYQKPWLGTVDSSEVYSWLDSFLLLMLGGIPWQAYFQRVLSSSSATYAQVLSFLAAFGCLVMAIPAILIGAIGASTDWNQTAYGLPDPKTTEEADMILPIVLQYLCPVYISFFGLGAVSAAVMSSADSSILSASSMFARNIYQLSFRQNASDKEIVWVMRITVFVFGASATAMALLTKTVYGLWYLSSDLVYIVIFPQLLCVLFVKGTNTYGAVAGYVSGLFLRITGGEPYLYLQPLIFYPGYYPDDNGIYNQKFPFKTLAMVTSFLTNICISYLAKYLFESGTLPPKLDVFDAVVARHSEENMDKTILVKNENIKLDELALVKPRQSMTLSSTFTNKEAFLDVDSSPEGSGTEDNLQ
# TMEM16A inh – inhibitors of mouse TMEM16A calcium-activated chloride channel; Q8BHY3; HEK293 TMEM16A/YFP iodide influx fluorescence, ionomycin; normalized B-score (activity score, 25-100; higher = stronger inhibition) at 10 µM; actives 1.2% (n = 310,000); AID 588511;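 active = ratio plate-corrected score three or more library SD toward inhibition, starting fluorescence score within five deviations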;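 also: score derived from kinetic fluorescence span divided by baseline fluorescence per well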
# CHT inh – inhibitors of human choline transporter CHT | B-score at 10 µM | AID 488975 | CHT-expressing cells, membrane potential dye, choline response; active compounds read low | actives 0.86% (n = 310,000) | Q9GZV3;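 active = B-score over 3 SD under the library average, and starting fluorescence ratio not unusually high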;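 also: choline stimulus applied at its EC90 after an EC20 pre-addition; B-score computed on integrated fluorescence ratio after choline addition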
# TMEM16A act – activators or potentiators of mouse TMEM16A chloride channel; HEK293 TMEM16A/YFP-H148Q/I152L, iodide quench fluorescence; active compounds read low; B-score at 10 µM; actives 0.3% (n = 340,000);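 active = fluorescence-ratio B-score plate-corrected deviation score at least 3 library SD below zero, with starting fluorescence score within 5 deviations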;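 also: channel opened by trigger with iodide after compound preincubation; score built on the fluorescence ratio of max minus min over baseline; more negative score means more quench and so TMEM16A activation or potentiation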
# An asterisk follows results filed as active; i = inactive; nt = no result shown. Hits are enriched below; roughly 2.3% of the tested compounds scored in any of these assays.
SMILES,CHT allo act,TMEM16A inh,CHT inh,TMEM16A act
CCOc1ccccc1NC(=O)C(Sc1ccccc1)c1ccccc1 (centres undefined),i,100*,i,i
Cc1ccc(Sc2sc(=O)n(C)c2S(=O)(=O)c2ccc(C)cc2)cc1,i,i,i,i
O=C(NN1C(=O)/C(=C\c2ccc(O)c([N+](=O)[O-])c2)SC1=S)c1ccccc1Cl,i,i,i,-5.5*
CN(Cc1cccs1)C(=O)CCc1c[nH]c2ccccc12,i,i,i,i
CCNc1sc(C(=O)OCC)c(N)c1C#N,i,i,i,i
Cc1csc(Sc2nc3c(c(=O)[nH]c(=O)n3C)n2Cc2ccccc2Cl)n1,i,i,i,i
CC1C2(C)OC(=N)C(C#N)(C(C)O2)C1(C#N)C#N (centres undefined),i,i,i,-6.3*
Cc1cc(C)nc(/N=C(\N)Nc2ccc(CC(=O)OC(C)C)cc2)n1,i,i,i,i
O=C(N/N=C/c1cc(Cl)cc(Cl)c1O)c1ccncc1,i,i,i,-8.8*
COCCOC(=O)C1=C(C)N(Cc2ccccc2)C(=O)NC1c1ccc(OC)cc1 (centres undefined),i,100*,i,i
Cc1ccccc1Nc1scc(-c2ccc(Cl)cc2)[n+]1-c1ccccc1C,nt,nt,nt,i
O=C(N/N=C/c1cc(Cl)c(O)c(Cl)c1)c1cc2c(ccc3ccccc32)o1,i,100*,i,i
CC(C)NC(=O)N(C)C[C@H]1Oc2ccc(NC(=O)Nc3ccc(C(F)(F)F)cc3)cc2C(=O)N([C@H](C)CO)C[C@@H]1C,nt,nt,nt,i
COC(=O)c1c(NC(=O)CCc2ccc(C)o2)sc(C)c1C,i,100*,i,i
Cc1cc(C)n2nc(SCc3ccccc3)nc2n1,i,i,i,i
COc1ccc(Cn2c(=O)[nH]c3cc(C(=O)N4CCN(c5ccccc5OC)CC4)ccc3c2=O)cc1,i,i,i,i
COc1ccccc1CCC(=O)Nc1ccc(OC)c(S(=O)(=O)N2CCCCC2)c1,nt,nt,nt,i
CC[C@H](C)[C@@H](C(=O)NCCCCCCCCCCC(=O)N1CCN(C(=O)OC(C)(C)C)CC1)n1cc(CCCCCNC(=O)OC(C)(C)C)nn1,i,25*,i,i
CCOc1ccc(NS(=O)(=O)c2cc(NC(=O)c3cccc(C)c3)ccc2Cl)cc1,i,i,i,i
CC1CCCN(C(=O)CSCC(=O)Nc2nc(-c3cccs3)cs2)C1 (centres undefined),i,i,i,i
CCCCCN(C(=O)CCC(=O)OCC(=O)NCc1cccc(OC)c1)c1c(N)n(CCCC)c(=O)[nH]c1=O,i,i,i,i
COc1ccccc1-c1sc2ccccc2c1-c1ccccc1OC,nt,nt,nt,i
CCC(C(=O)OCC(=O)Nc1cc(Cl)cc(Cl)c1)c1ccccc1 (centres undefined),i,100*,i,i
Oc1cccc2c(NC(=S)Nc3ccc(SC(F)F)cc3)cccc12,i,100*,i,i
COc1ccc(CCCc2nnc(SCC(=O)Nc3cc(C)c(C)cc3Br)o2)cc1,i,i,i,i
SMILES,CHT allo act,TMEM16A inh,CHT inh,TMEM16A act
CCCN(CCC)S(=O)(=O)c1ccc(C(=O)Nc2nnc(-c3cc(OC)cc(OC)c3)o2)cc1,i,100*,i,i
NC[C@H](Cc1ccccc1)NCCCCC1CCCCC1,nt,nt,nt,i
Cc1occc1-c1nnc(SCC(=O)NCc2cccs2)n1CC1CCCO1 (centres undefined),nt,nt,nt,-9.5*
CCc1ccc(NC(=O)C2CCN(S(=O)(=O)c3c(C)noc3/C=C/N(C)C)CC2)cc1,i,i,i,i
Cc1ccc(S(=O)(=O)NCCC(=O)NC2CCCCCC2)cc1,nt,nt,nt,i
Cc1ccccc1-n1nc(-c2cccnc2)cc1C(=O)N/N=C/c1ccncc1,i,i,i,i
COc1ccc(N(C(=O)Cc2cccs2)C(C(=O)NC2CCCCC2)c2cccn2C)cc1OC (centres undefined),i,i,i,-5.4*
COc1ccc(-c2ccc(N)[n+](CCCC(=O)O)n2)cc1,i,i,i,i
CC(C)(C)NC(=O)NC(=O)CSc1nncs1,i,i,i,i
N#CC(c1ccc(F)cc1)c1ccc(C(=O)c2ccccc2)cc1 (centres undefined),i,100*,i,i
COc1ccc(C(=O)Cn2c(Cl)nc3c2c(=O)n(C)c(=O)n3C)cc1,i,i,i,i
Cc1ccc(NC(=O)CN(C)C(=O)Cn2ccsc2=N)cc1,i,i,i,i
CCOc1ccc(CNc2ccc(S(N)(=O)=O)cc2)cc1,i,i,i,-5.1*
O=[N+]([O-])c1ccc(NC(=S)NCCc2ccc(F)cc2)cc1,i,100*,i,-4.9*
Cc1ccc(S(=O)(=O)c2c(C)nn(C(C)(C)C)c2OC(=O)C2CCCC2)cc1,i,25*,i,i
CCOC(=O)c1ccc(NC(=O)CCS(=O)(=O)c2cccc3nonc23)cc1,i,i,i,i
O=C(Nc1ccc(Nc2ccncc2)cc1)c1ccc([N+](=O)[O-])cc1,i,i,i,-6.1*
O=C(OCn1ncc(Br)c(Br)c1=O)c1ccc(F)cc1,i,i,-6.5*,i
C#CCOCCOCCOCCNc1nc(N2CCN(C(=O)[C@H](CCCCN)n3cc([C@@H](N)C(C)CC)nn3)CC2)nc(N2CCN(C(=O)[C@H](Cc3cc4ccccc4[nH]3)n3cc([C@@H](N)CC(C)C)nn3)CC2)n1 (some centres undefined),i,i,i,-18*
CC1CCN(S(=O)(=O)c2ccc3c(c2)CC(C)N3C(=O)C2CCC2)CC1 (centres undefined),i,25*,i,i
COc1ccc(/C=N/NC(=O)c2ccc(=O)n(C)c2)cc1OC,i,i,i,i
COCCN(CCOC)C(=O)c1ccc(CSc2nc3ccccc3s2)cc1,i,25*,i,i
CCN1C(=O)C(CC(=O)Nc2ccc(OC)cc2)N(CCc2ccccc2)C1=S (centres undefined),i,i,i,i
O=C(O)CN1CCN(c2ncc(C(F)(F)F)cc2Cl)CC1,i,i,i,i
CC(C)NS(=O)(=O)c1ccc(NC(=O)C(C)OC(=O)CCCOc2ccccc2)cc1 (centres undefined),nt,nt,nt,i
SMILES,CHT allo act,TMEM16A inh,CHT inh,TMEM16A act
C#CCOCCOCCOCCNc1nc(N2CCN(C(=O)CCCCCCCCCCNC(=O)[C@H](CCCN=C(N)N)n3cc(C[C@@H](C)CC)nn3)CC2)nc(N2CCN(C(=O)CCCCCCCCCCNC(=O)[C@@H]([C@H](C)CC)n3cc(CCCCCN)nn3)CC2)n1,i,25*,i,nt
COc1ccc(OC)c(NC(=O)CSc2nnc(-c3cnccn3)n2C)c1,i,i,i,i
CCOc1cc(CNS(=O)(=O)c2ccc3c(c2)CC(=O)N3C)cc(OCC)c1OCC,i,i,i,-5.2*
CC(OC(=O)c1ccccc1NS(=O)(=O)c1cccc(C(F)(F)F)c1)C(=O)N(C)Cc1ccccc1 (centres undefined),i,100*,i,i
COc1ccc(-c2cc(C3CCN(c4cc(Cl)nc(N)n4)CC3)[nH]n2)cc1,i,i,i,i
Cc1cc(C)cc(COc2ccc3c(C)c(CC(=O)O)c(=O)oc3c2C)c1,i,i,i,i
NS(=O)(=O)c1ccc(NC(=O)NC2CC(=O)N(c3ccc4c(c3)OCCO4)C2)cc1 (centres undefined),i,i,i,i

# Source: PubChem (Johns Hopkins Ion Channel Center)
